# Measurements: ChEMBL document CHEMBL3433997, “St. Jude Leishmania screening dataset” (2016)
# Assays:
# Assay type in all cases: functional
# [1] = biological target: Solute carrier family 2, facilitated glucose transporter member 1 (Homo sapiens) (UniProt P11166); assay: ST_JUDE_LEISH: Cytotoxicity at 2uM final concentration against transgenic Leishmania Mexicana promastigotes LmGLUT1 that are glucose transport deficient and complemented with the human glucose transporter GLUT1. Activity is measured by DNA content using SYBR green in vitro
# Chain of Solute carrier family 2, facilitated glucose transporter member 1 (Homo sapiens) (P11166 whole entry): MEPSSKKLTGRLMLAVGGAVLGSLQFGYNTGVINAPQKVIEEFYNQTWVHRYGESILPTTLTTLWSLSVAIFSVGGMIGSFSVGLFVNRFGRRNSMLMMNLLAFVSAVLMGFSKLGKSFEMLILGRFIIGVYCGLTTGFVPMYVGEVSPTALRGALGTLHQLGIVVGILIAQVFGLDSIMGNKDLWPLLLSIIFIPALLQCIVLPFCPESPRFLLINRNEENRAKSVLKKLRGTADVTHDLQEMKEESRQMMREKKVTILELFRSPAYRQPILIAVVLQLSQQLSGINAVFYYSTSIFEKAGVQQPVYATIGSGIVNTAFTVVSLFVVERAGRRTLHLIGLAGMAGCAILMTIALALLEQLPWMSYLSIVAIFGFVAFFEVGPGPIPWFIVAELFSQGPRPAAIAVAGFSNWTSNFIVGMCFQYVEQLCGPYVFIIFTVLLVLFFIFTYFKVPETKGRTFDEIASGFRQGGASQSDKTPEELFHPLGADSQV
# [2] = biological target: Hexose transporter 1 (Plasmodium falciparum) (UniProt O97467); assay: ST_JUDE_LEISH: Cytotoxicity at 2uM final concentration against transgenic Leishmania Mexicana promastigotes LmPfHT that are glucose transport deficient and complemented with the Plasmodium falciparum hexose transporter. Activity is measured by DNA content using SYBR green in vitro
# [3] = biological target: Glucose transporter (Leishmania mexicana) (UniProt O61059); assay: ST_JUDE_LEISH: Cytotoxicity at 2uM final concentration against transgenic Leishmania Mexicana promastigotes LmGT2 that are glucose transport deficient and complemented with the L. Mexicana glucose transporter 2. Activity is measured by DNA content using SYBR green in vitro
SMILES,inhibition [1],inhibition [2],inhibition [3]
Cc1nccc2c(NC(=O)N[C@@H]3CCN(c4ncc(C(F)(F)F)cc4Br)C3)cccc12,1.06%,1.71%,0.74%
Oc1cccc(Nc2nc(NCc3ccco3)c3ccccc3n2)c1,19.6%,12.2%,4.1%
Cc1cc(NCCC(=O)NCCOc2ccccc2)nc(NCCOc2ccccc2)n1,3.09%,-0.07%,0.08%
CC(=O)Nc1ccc(OCCN(CC(C)C)c2ccc(C(F)(F)F)c(C#N)c2)c(Cl)c1,6.51%,10.4%,8.7%
COc1c(C2CCN(CCCCNC(=O)c3ccc(-c4ccc(Cl)cc4)c(OCC(N)=O)c3)CC2)ccc2c1CCCC2,4.52%,3.3%,5.11%
O=[N+]([O-])c1ccc2nc(Nc3ccc(Cl)c(Cl)c3)c(Nc3ccc(Cl)c(Cl)c3)nc2c1,0.54%,1.45%,1.69%
Cc1ccc(C)c(NC(=O)Nc2ccc(C)c(-c3ccc(C(=O)Nc4ccncc4)cc3)c2)c1,6.08%,3.66%,2.82%
CCCn1cnc2cc(C(=O)Nc3ccc(-c4cccc(CN(C)C)c4)cc3)ccc2c1=O,55%,3.03%,5.21%
Nc1ncc(-c2ccc(S(=O)(=O)Nc3ccc(C(=O)N[C@@H](CCC(=O)O)C(=O)O)cc3)cc2)c(=O)[nH]1,4.56%,4.19%,4.44%
O=[N+]([O-])c1ccc2c(c1)c1ccccc1n2Cc1ccccc1O,0.12%,1.04%,-2.69%
Cc1cccc(-c2ccc3c(c2)CC(NCc2cccc(-n4ccnc4)c2)C3)c1 (stereo not drawn),31.8%,41.4%,26.6%
O=C(/C=C/c1ccc(Cl)c(Cl)c1)NC1CCC(CN2CCC(c3nc4ccccc4n3CCCO)CC2)CC1 (stereo not drawn),0.86%,1.32%,1.75%
O=C(CSc1nc2ccccc2c(=O)n1CC1CCCO1)Nc1cc(C(F)(F)F)ccc1Cl (stereo not drawn),9.97%,9.45%,6.14%
CCCCCCOc1ccc(N2C(N)=NC(N)=NC2(C)C)cc1,1.45%,1.46%,0.46%
O=c1ccc2ccc(F)c3c2n1CC3CN1CCC(NCc2ccc(-c3cccc(Cl)c3)nc2)CC1 (stereo not drawn),26.2%,21.3%,14.9%
COc1ccc2nccc([C@@H](O)CN3CCC(NCc4ccc5c(c4)NC(=O)C(C)(C)O5)CC3)c2c1,7.93%,8.24%,3.18%
